# In the supplement of paper PMC4022240:
# ± gives the standard deviation.
# T1: HaloTag-ATRX ADD domain (163-292)
# T1 chain: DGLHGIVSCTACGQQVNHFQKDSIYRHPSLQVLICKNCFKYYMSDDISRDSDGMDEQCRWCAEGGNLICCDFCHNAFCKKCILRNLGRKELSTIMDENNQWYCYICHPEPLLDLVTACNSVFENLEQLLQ
# B1: H3 112-124 I H A Kme2 Rme2s V T I M P K D I (peptide)
# chain: IHAKRVTIMPKDI
# B2: H3 112-124 I H A Kme3 R V T I M P K D I (peptide)
# chain: IHAKRVTIMPKDI
# B3: H3 112-124 I H A Kme3 R V T I M P Kac D I (peptide)
# chain: IHAKRVTIMPKDI
# B4: H3 112-124 I H A Kme3 R V T I M P Kme D I (peptide)
# chain: IHAKRVTIMPKDI
# B5: H3 112-124 I H A Kme3 R V T I M P Kme2 D I (peptide)
# chain: IHAKRVTIMPKDI
# B6: H3 112-124 I H A Kme3 R V T I M P Kme3 D I (peptide)
# chain: IHAKRVTIMPKDI
# B7: H3 112-124 I H A Kme3 Rcit V T I M P K D I (peptide)
# chain: IHAKRVTIMPKDI
# B8: H3 112-124 I H A Kme3 Rme V T I M P K D I (peptide)
# chain: IHAKRVTIMPKDI
# B9: H3 112-124 I H A Kme3 Rme2a V T I M P K D I (peptide)
# chain: IHAKRVTIMPKDI
# B10: H3 112-124 I H A Kme3 Rme2s V T I M P K D I (peptide)
# chain: IHAKRVTIMPKDI
# Assays:
# Assay in all cases: peptide microarray binding signal (635 nm), min-max normalized on array (fraction of array maximum); higher = stronger binding
# Details in all cases: peptide region: H3 112-124
# [1] = molecular target: T1, HaloTag-ATRX ADD domain (163-292)
# Summary of the method: (§1)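 Binding signal is the mean intensity of triplicate spots, min-max scaled within each library. Histone 13-mer peptide–cellulose conjugates were spotted in triplicate on nitrocellulose with a Cy3 tracer and blocked overnight at 4°C. Probing lasted 1 h at 4°C, either with biotin-labelled HaloTag reader fusions (10 nM to 1 μM) and streptavidin-Alexa Fluor 647 or with rabbit histone antibodies (1:10,000 to 1:2,000) and anti-rabbit Alexa 647. An Axon GenePix 4000B read signal at 635 nm and misprints at 532 nm.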
# [2] = molecular target: HaloTag-ING2 PHD (mouse Ing2 200-280)
# Summary of the method: as §1
# [3] = molecular target: anti-H3K4me3 antibody ab8580
# Summary of the method: as §1
# [4] = molecular target: anti-H3K9me3 antibody ab8898
# Summary of the method: as §1
# [5] = peptide modifications: H3K115me2 H3R116me2s, binder concentration: 1:2,000 dilution
# [6] = peptide modifications: H3K115me2 H3R116me2s, binder concentration: 1:10,000 dilution
# [7] = peptide modifications: H3K115me3, binder concentration: 1:2,000 dilution
# [8] = peptide modifications: H3K115me3, binder concentration: 1:10,000 dilution
# [9] = peptide modifications: H3K115me3 H3K122ac, binder concentration: 1:2,000 dilution
# [10] = peptide modifications: H3K115me3 H3K122ac, binder concentration: 1:10,000 dilution
# [11] = peptide modifications: H3K115me3 H3K122me1, binder concentration: 1:2,000 dilution
# [12] = peptide modifications: H3K115me3 H3K122me1, binder concentration: 1:10,000 dilution
# [13] = peptide modifications: H3K115me3 H3K122me2, binder concentration: 1:2,000 dilution
# [14] = peptide modifications: H3K115me3 H3K122me2, binder concentration: 1:10,000 dilution
# [15] = peptide modifications: H3K115me3 H3K122me3, binder concentration: 1:2,000 dilution
# [16] = peptide modifications: H3K115me3 H3K122me3, binder concentration: 1:10,000 dilution
# [17] = peptide modifications: H3K115me3 H3R116cit, binder concentration: 1:2,000 dilution
# [18] = peptide modifications: H3K115me3 H3R116cit, binder concentration: 1:10,000 dilution
# [19] = peptide modifications: H3K115me3 H3R116me1, binder concentration: 1:2,000 dilution
# [20] = peptide modifications: H3K115me3 H3R116me1, binder concentration: 1:10,000 dilution
# [21] = peptide modifications: H3K115me3 H3R116me2a, binder concentration: 1:2,000 dilution
# [22] = peptide modifications: H3K115me3 H3R116me2a, binder concentration: 1:10,000 dilution
# [23] = peptide modifications: H3K115me3 H3R116me2s, binder concentration: 1:2,000 dilution
# [24] = peptide modifications: H3K115me3 H3R116me2s, binder concentration: 1:10,000 dilution
binder,measurement,setting,value
B1,peptide microarray binding signal,"[1]; peptide modifications: H3K115me2 H3R116me2s, binder concentration: 50 nM",0.006426 ± 2.2e-05
same,peptide microarray binding signal,"[1]; peptide modifications: H3K115me2 H3R116me2s, binder concentration: 500 nM",0.00905 ± 0.00055
same,peptide microarray binding signal,"[2]; peptide modifications: H3K115me2 H3R116me2s, binder concentration: 10 nM",0.0113 ± 0.0004
same,peptide microarray binding signal,"[2]; peptide modifications: H3K115me2 H3R116me2s, binder concentration: 100 nM",0.0135 ± 0.00076
same,peptide microarray binding signal,[3]; [5],0.00383 ± 0.0002
same,peptide microarray binding signal,[3]; [6],0.00462 ± 0.00022
same,peptide microarray binding signal,[4]; [5],0.00335 ± 0.00032
same,peptide microarray binding signal,[4]; [6],0.00236 ± 3.7e-05
B2,peptide microarray binding signal,"[1]; peptide modifications: H3K115me3, binder concentration: 50 nM",0.00549 ± 0.00022
same,peptide microarray binding signal,"[1]; peptide modifications: H3K115me3, binder concentration: 500 nM",0.0171 ± 0.00049
same,peptide microarray binding signal,"[2]; peptide modifications: H3K115me3, binder concentration: 10 nM",0.026 ± 0.0073
same,peptide microarray binding signal,"[2]; peptide modifications: H3K115me3, binder concentration: 100 nM",0.00872 ± 0.00066
same,peptide microarray binding signal,[3]; [7],0.0334 ± 0.0055
same,peptide microarray binding signal,[3]; [8],0.0596 ± 0.027
same,peptide microarray binding signal,[4]; [7],0.0319 ± 0.041
same,peptide microarray binding signal,[4]; [8],0.0536 ± 0.0037
B3,peptide microarray binding signal,"[1]; peptide modifications: H3K115me3 H3K122ac, binder concentration: 50 nM",0.00408 ± 6.9e-05
same,peptide microarray binding signal,"[1]; peptide modifications: H3K115me3 H3K122ac, binder concentration: 500 nM",0.00905 ± 0.0013
same,peptide microarray binding signal,"[2]; peptide modifications: H3K115me3 H3K122ac, binder concentration: 10 nM",0.0419 ± 0.0077
same,peptide microarray binding signal,"[2]; peptide modifications: H3K115me3 H3K122ac, binder concentration: 100 nM",0.0725 ± 0.024
same,peptide microarray binding signal,[3]; [9],0.0222 ± 0.0067
same,peptide microarray binding signal,[3]; [10],0.0228 ± 0.0068
same,peptide microarray binding signal,[4]; [9],0.0259 ± 0.0045
same,peptide microarray binding signal,[4]; [10],0.0117 ± 0.0018
B4,peptide microarray binding signal,"[1]; peptide modifications: H3K115me3 H3K122me1, binder concentration: 50 nM",0.006489 ± 2.2e-05
same,peptide microarray binding signal,"[1]; peptide modifications: H3K115me3 H3K122me1, binder concentration: 500 nM",0.0138 ± 0.00023
same,peptide microarray binding signal,"[2]; peptide modifications: H3K115me3 H3K122me1, binder concentration: 10 nM",0.0505 ± 0.0051
same,peptide microarray binding signal,"[2]; peptide modifications: H3K115me3 H3K122me1, binder concentration: 100 nM",0.0785 ± 0.0067
same,peptide microarray binding signal,[3]; [11],0.0317 ± 0.0091
same,peptide microarray binding signal,[3]; [12],0.0326 ± 0.0097
same,peptide microarray binding signal,[4]; [11],0.0313 ± 0.0018
same,peptide microarray binding signal,[4]; [12],0.0119 ± 0.00075
B5,peptide microarray binding signal,"[1]; peptide modifications: H3K115me3 H3K122me2, binder concentration: 50 nM",0.00464 ± 6.3e-05
same,peptide microarray binding signal,"[1]; peptide modifications: H3K115me3 H3K122me2, binder concentration: 500 nM",0.009477 ± 4.6e-05
same,peptide microarray binding signal,"[2]; peptide modifications: H3K115me3 H3K122me2, binder concentration: 10 nM",0.0436 ± 0.0022
same,peptide microarray binding signal,"[2]; peptide modifications: H3K115me3 H3K122me2, binder concentration: 100 nM",0.0676 ± 0.0025
same,peptide microarray binding signal,[3]; [13],0.0196 ± 0.00059
same,peptide microarray binding signal,[3]; [14],0.0182 ± 0.0013
same,peptide microarray binding signal,[4]; [13],0.0246 ± 0.0043
same,peptide microarray binding signal,[4]; [14],0.00894 ± 0.00038
B6,peptide microarray binding signal,"[1]; peptide modifications: H3K115me3 H3K122me3, binder concentration: 50 nM",0.00652 ± 0.00013
same,peptide microarray binding signal,"[1]; peptide modifications: H3K115me3 H3K122me3, binder concentration: 500 nM",0.014 ± 0.00024
same,peptide microarray binding signal,"[2]; peptide modifications: H3K115me3 H3K122me3, binder concentration: 10 nM",0.08 ± 0.013
same,peptide microarray binding signal,"[2]; peptide modifications: H3K115me3 H3K122me3, binder concentration: 100 nM",0.133 ± 0.011
same,peptide microarray binding signal,[3]; [15],0.0798 ± 0.017
same,peptide microarray binding signal,[3]; [16],0.0823 ± 0.0064
same,peptide microarray binding signal,[4]; [15],0.0648 ± 0.013
same,peptide microarray binding signal,[4]; [16],0.0227 ± 0.0026
B7,peptide microarray binding signal,"[1]; peptide modifications: H3K115me3 H3R116cit, binder concentration: 50 nM",0.00821 ± 0.00022
same,peptide microarray binding signal,"[1]; peptide modifications: H3K115me3 H3R116cit, binder concentration: 500 nM",0.0148 ± 0.00063
same,peptide microarray binding signal,"[2]; peptide modifications: H3K115me3 H3R116cit, binder concentration: 10 nM",0.0661 ± 0.012
same,peptide microarray binding signal,"[2]; peptide modifications: H3K115me3 H3R116cit, binder concentration: 100 nM",0.0923 ± 0.011
same,peptide microarray binding signal,[3]; [17],0.0677 ± 0.0083
same,peptide microarray binding signal,[3]; [18],0.058 ± 0.0049
same,peptide microarray binding signal,[4]; [17],0.0746 ± 0.0023
same,peptide microarray binding signal,[4]; [18],0.0265 ± 0.00085
B8,peptide microarray binding signal,"[1]; peptide modifications: H3K115me3 H3R116me1, binder concentration: 50 nM",0.0052 ± 0.00018
same,peptide microarray binding signal,"[1]; peptide modifications: H3K115me3 H3R116me1, binder concentration: 500 nM",0.00929 ± 0.00049
same,peptide microarray binding signal,"[2]; peptide modifications: H3K115me3 H3R116me1, binder concentration: 10 nM",0.0491 ± 0.0085
same,peptide microarray binding signal,"[2]; peptide modifications: H3K115me3 H3R116me1, binder concentration: 100 nM",0.07016 ± 0.00021
same,peptide microarray binding signal,[3]; [19],0.0275 ± 0.0037
same,peptide microarray binding signal,[3]; [20],0.0305 ± 0.0067
same,peptide microarray binding signal,[4]; [19],0.0215 ± 0.0033
same,peptide microarray binding signal,[4]; [20],0.0113 ± 0.0013
B9,peptide microarray binding signal,"[1]; peptide modifications: H3K115me3 H3R116me2a, binder concentration: 50 nM",0.00345 ± 4.9e-05
same,peptide microarray binding signal,"[1]; peptide modifications: H3K115me3 H3R116me2a, binder concentration: 500 nM",0.00524 ± 0.00015
same,peptide microarray binding signal,"[2]; peptide modifications: H3K115me3 H3R116me2a, binder concentration: 10 nM",0.0172 ± 0.00022
same,peptide microarray binding signal,"[2]; peptide modifications: H3K115me3 H3R116me2a, binder concentration: 100 nM",0.0232 ± 0.0011
same,peptide microarray binding signal,[3]; [21],0.00885 ± 0.0017
same,peptide microarray binding signal,[3]; [22],0.00451 ± 0.00052
same,peptide microarray binding signal,[4]; [21],0.00763 ± 0.0013
same,peptide microarray binding signal,[4]; [22],0.00467 ± 0.00017
B10,peptide microarray binding signal,"[1]; peptide modifications: H3K115me3 H3R116me2s, binder concentration: 50 nM",0.00351 ± 6.2e-05
same,peptide microarray binding signal,"[1]; peptide modifications: H3K115me3 H3R116me2s, binder concentration: 500 nM",0.00576 ± 0.00044
same,peptide microarray binding signal,"[2]; peptide modifications: H3K115me3 H3R116me2s, binder concentration: 10 nM",0.0107 ± 0.00099
same,peptide microarray binding signal,"[2]; peptide modifications: H3K115me3 H3R116me2s, binder concentration: 100 nM",0.0126 ± 0.0027
same,peptide microarray binding signal,[3]; [23],0.00608 ± 0.0018
same,peptide microarray binding signal,[3]; [24],0.0069 ± 0.00085
same,peptide microarray binding signal,[4]; [23],0.0055 ± 0.00076
same,peptide microarray binding signal,[4]; [24],0.00386 ± 0.00058
